Unmarked numbers belong to inactive results.
Legend:
Experiment in all cases: log2 ratio of Biotin-Ahx-Ub-VS probe labelling (fragment/DMSO); higher = less target engagement (more negative = stronger competition), active = hit call of the paper (q ≤ 0.05, log2 ratio ≤ -1)
Conditions in all cases: compound concentration: 200 uM; treatment time: 3 h
ALG13 = molecular target: T1, ALG13 (UniProt Q9NP73)
T1 sequence (whole entry): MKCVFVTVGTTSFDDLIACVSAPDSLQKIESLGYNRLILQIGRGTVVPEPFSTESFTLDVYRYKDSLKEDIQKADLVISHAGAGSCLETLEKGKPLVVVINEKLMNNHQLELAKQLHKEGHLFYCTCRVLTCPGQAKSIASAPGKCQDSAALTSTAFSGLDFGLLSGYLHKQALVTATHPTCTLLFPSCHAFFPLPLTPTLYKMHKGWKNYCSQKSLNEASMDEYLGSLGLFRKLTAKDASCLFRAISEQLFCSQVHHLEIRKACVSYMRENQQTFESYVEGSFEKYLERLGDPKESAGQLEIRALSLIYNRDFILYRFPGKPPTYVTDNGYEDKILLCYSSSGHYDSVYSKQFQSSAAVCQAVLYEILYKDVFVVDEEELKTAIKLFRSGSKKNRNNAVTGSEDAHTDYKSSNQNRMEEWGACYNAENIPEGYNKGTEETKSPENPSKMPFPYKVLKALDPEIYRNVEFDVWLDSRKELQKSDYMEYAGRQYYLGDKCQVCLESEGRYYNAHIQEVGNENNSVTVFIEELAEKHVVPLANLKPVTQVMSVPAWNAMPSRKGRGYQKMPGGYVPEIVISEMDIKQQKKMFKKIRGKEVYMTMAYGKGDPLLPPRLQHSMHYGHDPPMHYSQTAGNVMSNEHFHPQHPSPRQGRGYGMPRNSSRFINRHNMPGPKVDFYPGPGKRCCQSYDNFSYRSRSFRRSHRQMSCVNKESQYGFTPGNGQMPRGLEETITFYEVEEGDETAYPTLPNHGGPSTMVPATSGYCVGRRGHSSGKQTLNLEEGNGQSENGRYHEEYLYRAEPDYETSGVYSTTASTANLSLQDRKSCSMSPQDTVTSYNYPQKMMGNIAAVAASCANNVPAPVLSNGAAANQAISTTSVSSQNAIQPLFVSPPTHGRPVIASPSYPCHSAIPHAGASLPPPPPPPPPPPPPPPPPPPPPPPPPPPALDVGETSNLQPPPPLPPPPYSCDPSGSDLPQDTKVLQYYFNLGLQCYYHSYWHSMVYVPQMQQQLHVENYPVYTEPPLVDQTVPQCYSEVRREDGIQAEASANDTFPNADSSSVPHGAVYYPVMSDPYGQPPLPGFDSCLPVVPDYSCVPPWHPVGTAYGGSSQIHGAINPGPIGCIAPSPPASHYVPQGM
Summary of the method: (§1)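 Fragment (200 µM) or vehicle was incubated for 3 h with triplicate HEK293T lysate samples of 495 µg, which were then treated with Biotin-Ahx-Ub-VS at 0.5 µM final for 1 h. Labelled DUBs were enriched on NeutrAvidin, digested with LysC and trypsin, and analysed by diaPASEF LC-MS/MS. Values are average log2 fragment/vehicle ratios from an unpaired t-test on global-median-normalised Spectronaut label-free quantities, using proteins with ≥2 unique peptides.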

ATXN3 = ATXN3 (UniProt P54252)
Summary of the method: as §1

BAP1 = molecular target: T2, BAP1 (UniProt Q92560)
T2 sequence (whole entry): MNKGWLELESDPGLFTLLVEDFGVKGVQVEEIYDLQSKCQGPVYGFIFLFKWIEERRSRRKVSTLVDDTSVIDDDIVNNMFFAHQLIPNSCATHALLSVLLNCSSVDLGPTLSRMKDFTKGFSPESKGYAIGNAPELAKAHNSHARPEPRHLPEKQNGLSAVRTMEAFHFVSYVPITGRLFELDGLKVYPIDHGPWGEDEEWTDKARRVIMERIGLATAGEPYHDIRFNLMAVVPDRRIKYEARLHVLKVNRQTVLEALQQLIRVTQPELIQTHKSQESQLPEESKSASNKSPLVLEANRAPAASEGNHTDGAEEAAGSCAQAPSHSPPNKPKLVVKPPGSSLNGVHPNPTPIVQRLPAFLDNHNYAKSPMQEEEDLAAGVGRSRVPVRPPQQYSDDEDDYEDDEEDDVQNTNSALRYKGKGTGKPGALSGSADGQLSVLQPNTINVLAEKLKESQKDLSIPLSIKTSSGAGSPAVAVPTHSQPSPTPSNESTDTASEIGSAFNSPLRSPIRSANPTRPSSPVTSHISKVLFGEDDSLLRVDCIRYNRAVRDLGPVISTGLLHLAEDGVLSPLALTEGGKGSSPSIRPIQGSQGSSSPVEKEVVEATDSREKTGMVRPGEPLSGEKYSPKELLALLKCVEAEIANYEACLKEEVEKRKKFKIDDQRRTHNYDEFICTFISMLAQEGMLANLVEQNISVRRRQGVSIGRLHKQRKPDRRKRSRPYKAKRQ
Summary of the method: as §1

EIF3F = EIF3F (UniProt O00303)
Summary of the method: as §1

EIF3H = EIF3H (UniProt O15372)
Summary of the method: as §1

FAM105A = molecular target: T3, FAM105A (UniProt Q9NUU6)
T3 sequence (whole entry): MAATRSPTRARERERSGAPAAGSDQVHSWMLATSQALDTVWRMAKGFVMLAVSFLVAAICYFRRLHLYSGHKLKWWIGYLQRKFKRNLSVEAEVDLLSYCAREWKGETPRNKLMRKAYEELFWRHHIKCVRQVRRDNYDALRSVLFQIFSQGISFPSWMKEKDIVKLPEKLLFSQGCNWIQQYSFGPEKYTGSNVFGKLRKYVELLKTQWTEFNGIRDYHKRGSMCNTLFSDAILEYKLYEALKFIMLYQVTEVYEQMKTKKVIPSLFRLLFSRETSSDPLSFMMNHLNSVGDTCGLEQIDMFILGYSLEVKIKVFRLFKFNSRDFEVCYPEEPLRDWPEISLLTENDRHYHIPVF
Summary of the method: as §1

OTUB1 = OTUB1 (UniProt Q96FW1)
Summary of the method: as §1

OTUD4 = molecular target: T4, OTUD4 (UniProt Q01804)
T4 sequence (whole entry): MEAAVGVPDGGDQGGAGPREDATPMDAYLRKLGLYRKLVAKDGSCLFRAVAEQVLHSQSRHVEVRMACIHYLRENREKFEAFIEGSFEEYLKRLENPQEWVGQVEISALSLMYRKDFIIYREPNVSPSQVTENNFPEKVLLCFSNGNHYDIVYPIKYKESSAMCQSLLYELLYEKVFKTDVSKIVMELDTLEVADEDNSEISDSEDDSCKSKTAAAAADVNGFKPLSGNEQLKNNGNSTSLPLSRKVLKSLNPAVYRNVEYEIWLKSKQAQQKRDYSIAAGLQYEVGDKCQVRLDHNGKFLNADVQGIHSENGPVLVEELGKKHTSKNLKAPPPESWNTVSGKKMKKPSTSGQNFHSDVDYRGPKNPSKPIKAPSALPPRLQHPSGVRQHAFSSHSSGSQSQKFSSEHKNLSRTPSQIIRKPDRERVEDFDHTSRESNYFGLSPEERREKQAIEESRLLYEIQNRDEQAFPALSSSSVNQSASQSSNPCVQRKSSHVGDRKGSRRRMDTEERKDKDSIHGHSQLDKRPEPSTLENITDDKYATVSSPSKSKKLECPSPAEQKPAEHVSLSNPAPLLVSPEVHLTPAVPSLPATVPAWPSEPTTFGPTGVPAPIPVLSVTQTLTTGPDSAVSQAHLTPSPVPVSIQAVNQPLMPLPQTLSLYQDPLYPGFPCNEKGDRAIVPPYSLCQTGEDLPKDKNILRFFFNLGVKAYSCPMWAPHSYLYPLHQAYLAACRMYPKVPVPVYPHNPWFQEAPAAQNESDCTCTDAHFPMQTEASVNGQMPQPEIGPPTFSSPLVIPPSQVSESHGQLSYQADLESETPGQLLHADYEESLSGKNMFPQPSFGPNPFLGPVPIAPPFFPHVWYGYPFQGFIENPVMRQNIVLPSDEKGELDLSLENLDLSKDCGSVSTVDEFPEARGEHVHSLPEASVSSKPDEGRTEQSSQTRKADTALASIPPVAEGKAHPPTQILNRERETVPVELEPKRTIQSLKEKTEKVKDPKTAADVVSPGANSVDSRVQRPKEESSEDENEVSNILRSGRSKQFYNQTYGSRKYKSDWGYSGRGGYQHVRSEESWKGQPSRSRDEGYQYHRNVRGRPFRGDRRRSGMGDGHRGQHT
Summary of the method: as §1

OTUD5 = molecular target: T5, OTUD5 (UniProt Q96G74)
T5 sequence (whole entry): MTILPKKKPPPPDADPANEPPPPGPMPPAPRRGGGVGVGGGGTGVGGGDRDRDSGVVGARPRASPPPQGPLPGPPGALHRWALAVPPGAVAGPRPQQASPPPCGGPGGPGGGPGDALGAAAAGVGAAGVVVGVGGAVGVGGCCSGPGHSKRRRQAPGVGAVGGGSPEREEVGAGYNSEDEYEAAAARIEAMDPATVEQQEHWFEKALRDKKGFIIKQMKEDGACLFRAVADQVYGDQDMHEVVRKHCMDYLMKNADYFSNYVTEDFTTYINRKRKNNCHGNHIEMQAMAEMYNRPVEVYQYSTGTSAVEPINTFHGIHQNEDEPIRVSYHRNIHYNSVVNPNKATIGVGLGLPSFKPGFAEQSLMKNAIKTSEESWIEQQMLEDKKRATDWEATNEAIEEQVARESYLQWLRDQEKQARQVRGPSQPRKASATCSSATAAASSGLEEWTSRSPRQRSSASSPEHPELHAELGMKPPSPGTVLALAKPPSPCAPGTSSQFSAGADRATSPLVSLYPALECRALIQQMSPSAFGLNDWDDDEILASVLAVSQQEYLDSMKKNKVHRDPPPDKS
Summary of the method: as §1

Chain of EIF3F (O00303 whole entry): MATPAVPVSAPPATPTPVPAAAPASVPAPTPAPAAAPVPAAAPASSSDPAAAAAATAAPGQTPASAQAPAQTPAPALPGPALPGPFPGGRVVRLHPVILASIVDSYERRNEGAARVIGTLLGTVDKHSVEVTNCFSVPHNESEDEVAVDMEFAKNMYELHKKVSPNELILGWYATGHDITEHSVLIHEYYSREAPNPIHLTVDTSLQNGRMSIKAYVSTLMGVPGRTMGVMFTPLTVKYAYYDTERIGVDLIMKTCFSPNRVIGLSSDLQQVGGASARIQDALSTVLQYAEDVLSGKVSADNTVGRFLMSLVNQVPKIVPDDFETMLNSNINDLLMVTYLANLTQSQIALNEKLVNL
Chain of EIF3H (O15372 whole entry): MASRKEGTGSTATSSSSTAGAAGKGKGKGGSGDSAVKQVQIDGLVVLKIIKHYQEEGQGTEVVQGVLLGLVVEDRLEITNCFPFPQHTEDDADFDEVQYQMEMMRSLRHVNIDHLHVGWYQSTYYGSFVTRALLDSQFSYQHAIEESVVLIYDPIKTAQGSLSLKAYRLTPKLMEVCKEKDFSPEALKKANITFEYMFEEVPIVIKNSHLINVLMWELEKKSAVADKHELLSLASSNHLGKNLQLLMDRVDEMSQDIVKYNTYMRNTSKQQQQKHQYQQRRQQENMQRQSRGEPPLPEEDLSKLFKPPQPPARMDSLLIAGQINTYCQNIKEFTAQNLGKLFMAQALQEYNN
Chain of ATXN3 (P54252 whole entry): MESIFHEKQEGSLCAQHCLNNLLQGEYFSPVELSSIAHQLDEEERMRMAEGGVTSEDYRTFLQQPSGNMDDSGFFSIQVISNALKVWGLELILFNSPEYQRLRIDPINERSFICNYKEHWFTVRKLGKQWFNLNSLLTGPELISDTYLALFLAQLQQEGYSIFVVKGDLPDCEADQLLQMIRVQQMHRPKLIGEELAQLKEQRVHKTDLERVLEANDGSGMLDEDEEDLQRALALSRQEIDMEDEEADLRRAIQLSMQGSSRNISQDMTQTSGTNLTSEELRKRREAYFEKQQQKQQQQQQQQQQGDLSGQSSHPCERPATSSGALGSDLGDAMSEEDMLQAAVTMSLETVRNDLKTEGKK
Chain of OTUB1 (Q96FW1 whole entry): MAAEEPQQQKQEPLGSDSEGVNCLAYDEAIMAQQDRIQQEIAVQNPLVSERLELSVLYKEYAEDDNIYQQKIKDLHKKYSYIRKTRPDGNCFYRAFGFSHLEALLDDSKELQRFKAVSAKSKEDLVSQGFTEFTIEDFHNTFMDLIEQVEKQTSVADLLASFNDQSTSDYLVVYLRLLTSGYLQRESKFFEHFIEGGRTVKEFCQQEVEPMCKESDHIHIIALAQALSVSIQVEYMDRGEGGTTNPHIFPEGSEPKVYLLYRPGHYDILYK

Row | SMILES | log2 ratio of Biotin-Ahx-Ub-VS probe labelling (ALG13) | log2 ratio of Biotin-Ahx-Ub-VS probe labelling (ATXN3) | log2 ratio of Biotin-Ahx-Ub-VS probe labelling (BAP1) | log2 ratio of Biotin-Ahx-Ub-VS probe labelling (EIF3F) | log2 ratio of Biotin-Ahx-Ub-VS probe labelling (EIF3H) | log2 ratio of Biotin-Ahx-Ub-VS probe labelling (FAM105A) | log2 ratio of Biotin-Ahx-Ub-VS probe labelling (OTUB1) | log2 ratio of Biotin-Ahx-Ub-VS probe labelling (OTUD4) | log2 ratio of Biotin-Ahx-Ub-VS probe labelling (OTUD5)
1 | O=C(CCl)NCCc1ccc2c(c1)OCCO2 | -0.0432 | -0.16 | -1.7 (active) | -0.184 | 0.186 | 0.307 | -0.173 | -0.539 | -0.693
2 | O=C(CCl)NC1CCN(C(=O)C2CCCCC2)CC1 | -0.358 | -0.103 | -1.71 (active) | -0.569 | 0.155 | -0.0528 | -0.0801 | 0.0192 | -0.0926
3 | O=C(CCl)Nc1cccc(C(=O)N2CCSCC2)c1 | 0.254 | -0.874 | -3.62 (active) | -0.466 | 0.0708 | 0.0218 | -0.523 | -0.0407 | -0.638
4 | CC(NC(=O)CCl)c1noc(Cc2ccccc2)n1 (configuration not stated) | 0.107 | -0.275 | -2.73 (active) | -0.25 | -0.398 | -0.027 | 0.0412 | -0.692 | -0.271
5 | CC(NC(=O)CCl)c1cc2n(n1)CCCC2.Cl (configuration not stated) | 0.164 | 0.242 | -1.36 (active) | -0.359 | 0.193 | -0.0943 | 0.0152 | 0.133 | -0.0818
6 | O=C(CCl)N1CCC(C(=O)N2CCCC2)CC1 | 0.141 | -0.319 | -0.206 | -0.123 | -0.0247 | -0.324 | -0.0283 | 0.178 | -0.137
7 | Cl.Cn1nccc1C(NC(=O)CCl)c1ccccc1 (configuration not stated) | -0.0316 | -0.49 | -4.27 (active) | -0.145 | 0.106 | 0.0639 | -0.173 | -0.894 | -0.379
8 | COCC1C=CCCN1C(=O)CCl (configuration not stated) | 0.0362 | -0.232 | -0.527 | -0.011 | 0.276 | 0.371 | 0.0515 | -0.452 | -0.298

— the supplement of paper PMC11732987, “Enantioselective OTUD7B fragment discovery through chemoproteomics screening and high-throughput optimisation” (Communications Chemistry, 2025)
